Test systems include MYO3A; MYO3B; NDR2; NEK10; NEK11; NEK1; NEK2; NEK3; NEK4; NEK5; NEK6; NEK7; NEK9; NLK; PAK1; PAK2.
Holding throughout (conditions): concentration: 1 μM, replicates: in singlicate; n = 1
Another assay concerns T1, NDR1.
T1 construct: gene STK38

In the next assay the test system is T2, NIK.
T2 construct: gene MAP3K14

The next assay has as its system T3, NIM1.
T3 construct: gene MGC42105

In a further assay the test system is T4, OSR1.
T4 construct: gene OXSR1
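Also: KINOMEscan kinase panel screen.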

`Fc1ccc(-c2nn3cccc(F)c3c2-c2ccncc2)cc1` [GW475620]: the “%Inh” value in the assay with MYO3A was determined as 0%; in the assay on MYO3B it was 7%; in the assay with NDR1 it was 0%; in the assay on NDR2 it was 0%; in the assay with NEK10, 1%; in the assay with NEK11 it was 0%. Moreover, the “%Inh” value in the assay on NEK1 turned out to be 0%; in the assay with NEK2, 0%; in the assay on NEK3 it was 0%; in the assay on NEK4, 0%; in the assay with NEK5, 0%; with NEK6 it was 2%. Besides, the “%Inh” value worked out at 1% in the assay on NEK7; 0% with NEK9; 37% with NIK; 21% with NIM1; 61% in the assay with NLK; 2% with OSR1. The “%Inh” value in the assay with PAK1 is listed as 0%; in the assay with PAK2, 3%.
For the compound `CS(=O)(=O)Cc1ccc(Nc2nccc(-c3c(-c4cccc(NC(=O)C5CCCCC5)c4)nn4ncccc34)n2)cc1` [GSK350559], the “%Inh” value with MYO3A turned out to be 0%; in the assay on MYO3B, 0%; with NDR1, 0%; in the assay on NDR2, 17%; in the assay on NEK10, 22%; in the assay with NEK11, 15%. The “%Inh” value came to 0% with NEK1; 10% in the assay with NEK2; 32% in the assay with NEK3; 25% with NEK4; 15% with NEK5; 4% in the assay with NEK6. Moreover, the “%Inh” value in the assay on NEK7 is given as 18%; in the assay with NEK9 it was 0%; in the assay on NIK, 0%; in the assay on NIM1, 32%; with NLK, 1%; in the assay on OSR1 it was 22%. For the same compound, the “%Inh” value in the assay on PAK1 turned out to be 7%; in the assay with PAK2 it was 8%.
For the compound `CC(C)c1ccc(O)cc1Nc1ccnc2ccc(C(F)(F)F)cc12` [GW482059], the “%Inh” value in the assay on MYO3A was determined as 0%; in the assay on MYO3B, 0%; in the assay on NDR1 it was 0%; with NDR2 it was 0%; in the assay with NEK10, 0%; with NEK11, 22%. Moreover, the “%Inh” value in the assay with NEK1 came to 0%; in the assay with NEK2, 2%; in the assay with NEK3 it was 0%; in the assay on NEK4 it was 0%; with NEK5, 0%; in the assay with NEK6 it was 0%. Also, the “%Inh” value in the assay with NEK7 amounted to 0%; with NEK9, 0%; in the assay on NIK, 0%; in the assay with NIM1, 0%; in the assay with NLK it was 0%; in the assay with OSR1, 1%. In addition, the entries for the “%Inh” value in the assay with PAK1 and in the assay with PAK2 were 0% and 6%, respectively.
As for `Cn1cncc1C(=O)NC1CCN(c2ccnc(Nc3ccc(F)cc3)n2)C1` (centres unmarked) [GSK1379717], the “%Inh” value is reported as 15% in the assay with MYO3A; 0% in the assay with MYO3B; 0% in the assay on NDR1; 0% with NDR2; 0% with NEK10; 0% with NEK11. For the same compound, the “%Inh” value is given as 0% in the assay with NEK1; 0% with NEK2; 21% in the assay on NEK3; 3% in the assay on NEK4; 17% in the assay on NEK5; 0% in the assay on NEK6. The “%Inh” value was determined as 0% in the assay with NEK7; 0% in the assay with NEK9; 25% in the assay on NIK; 24% in the assay on NIM1; 13% with NLK; 0% in the assay with OSR1. The “%Inh” value with PAK1 and in the assay with PAK2 was 0% in each case.
`Nc1ncnc2occ(-c3ccc4c(c3)CCN4C(=O)Cc3cc(F)ccc3F)c12` [GSK2645446]: the “%Inh” value with MYO3A turned out to be 26%; in the assay with MYO3B, 0%; in the assay on NDR1 it was 11%; in the assay on NDR2, 0%; with NEK10, 1%; in the assay on NEK11, 2%. Further, the “%Inh” value with NEK1 is 0%; in the assay with NEK2 it was 70%; in the assay with NEK3, 0%; with NEK4, 0%; in the assay with NEK5, 22%; in the assay on NEK6, 0%. For the same compound, the “%Inh” value in the assay on NEK7 is given as 0%; with NEK9 it was 4%; with NIK, 17%; in the assay with NIM1 it was 8%; with NLK, 0%; in the assay with OSR1, 0%. Also, the “%Inh” value was found to be 0% in the assay on PAK1 and 4% with PAK2.
Turning to `Cc1ccccc1Cn1ccn2c(=O)cc(N3CCOCC3)nc12` [GSK2269905], the “%Inh” value in the assay on MYO3A turned out to be 7%; in the assay with MYO3B, 0%; in the assay with NDR1 it was 12%; in the assay with NDR2, 0%; in the assay on NEK10 it was 2%; in the assay with NEK11, 0%. Besides, the “%Inh” value with NEK1 was found to be 0%; in the assay on NEK2, 13%; in the assay on NEK3, 11%; with NEK4 it was 16%; in the assay on NEK5 it was 4%; in the assay on NEK6, 0%. For the same compound, the “%Inh” value with NEK7 was determined as 0%; with NEK9, 0%; in the assay with NIK, 0%; in the assay on NIM1, 19%; in the assay with NLK, 9%; with OSR1 it was 6%. Moreover, the “%Inh” value is recorded as 12% with PAK1 and 13% in the assay with PAK2.
On to `CNCc1ccc2nc(NC(=O)c3ccc(C(C)(C)C)cc3)cn2c1`, for which the “%Inh” value in the assay on MYO3A worked out at 2%; in the assay on MYO3B it was 0%; in the assay with NDR1, 34%; in the assay on NDR2 it was 3%; with NEK10 it was 20%; in the assay on NEK11, 34%. In addition, the “%Inh” value in the assay with NEK1 is recorded as 28%; in the assay with NEK2 it was 2%; in the assay on NEK3, 18%; in the assay with NEK4, 7%; with NEK5, 0%; in the assay with NEK6, 2%. In addition, the “%Inh” value is on record as 10% in the assay with NEK7; 3% with NEK9; 28% in the assay with NIK; 3% in the assay with NIM1; 1% in the assay with NLK; 22% in the assay with OSR1. In addition, the “%Inh” value in the assay on PAK1 was found to be 7%; in the assay with PAK2 it was 26%.
`Cn1cncc1-c1cc2c(Nc3ccc(OCc4ccccc4)cc3)ncnc2cn1` [GW281179]: the “%Inh” value with MYO3A worked out at 10%; in the assay with MYO3B, 0%; with NDR1, 10%; in the assay with NDR2, 0%; in the assay on NEK10, 17%; in the assay with NEK11 it was 13%. In addition, the “%Inh” value with NEK1 is listed as 0%; in the assay with NEK2, 0%; in the assay on NEK3, 0%; with NEK4, 5%; in the assay with NEK5, 26%; with NEK6 it was 0%. The “%Inh” value in the assay on NEK7 turned out to be 0%; in the assay with NEK9, 45%; in the assay with NIK, 3%; in the assay with NIM1, 21%; in the assay on NLK, 29%; with OSR1 it was 14%. Moreover, the “%Inh” value is 10% in the assay on PAK1 and 19% in the assay with PAK2.
Turning to `Cc1ccc(NC(=O)c2ccc(Cl)cc2)cc1-c1ccc(C(=O)Nc2ccncc2)cc1` [GSK1398467], the “%Inh” value in the assay on MYO3A amounted to 16%; with MYO3B, 0%; in the assay on NDR1, 0%; with NDR2 it was 0%; in the assay with NEK10, 0%; in the assay with NEK11 it was 0%. For the same compound, the “%Inh” value turned out to be 0% in the assay on NEK1; 5% with NEK2; 15% with NEK3; 0% in the assay on NEK4; 0% with NEK5; 0% with NEK6. The “%Inh” value in the assay with NEK7 came out at 0%; in the assay with NEK9, 0%; with NIK, 3%; in the assay with NIM1 it was 5%; in the assay on NLK, 38%; in the assay with OSR1, 0%. In addition, the “%Inh” value in the assay on PAK1 and in the assay on PAK2 was 0% in each case.
Take `Cl.Cl.Cl.N#Cc1ccc(CCNc2nccc(-c3cccc(CN4CCNCC4)c3)n2)cc1` [GSK2137462]: the “%Inh” value in the assay on MYO3A worked out at 2%; in the assay on MYO3B, 0%; in the assay on NDR1, 4%; in the assay on NDR2 it was 0%; in the assay on NEK10 it was 1%; in the assay with NEK11, 0%. In addition, the “%Inh” value is given as 0% in the assay on NEK1; 15% in the assay with NEK2; 0% with NEK3; 0% in the assay with NEK4; 33% in the assay on NEK5; 0% with NEK6. The “%Inh” value worked out at 0% with NEK7; 27% in the assay on NEK9; 0% with NIK; 3% in the assay on NIM1; 24% with NLK; 9% in the assay on OSR1. Besides, the “%Inh” value in the assay with PAK1 is listed as 24%; with PAK2 it was 21%.
